The entries come from a sample that favours hits as a whole.
Algae TAG accum = inducers of TAG accumulation in Chlamydomonas, primary screen, qHTS, Chlamydomonas reinhardtii. calls only at 10 µM (by protocol). actives 0.84% (n = 44,000). Nile Red fluorescence, 72 h; call rule not given here;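 note: hits raise Nile Red signal meaning more stored TAG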
Numbers without * were called inactive; i = inactive; + = active, no number.

SMILES	Algae TAG accum
OC(COc1ccc(Cl)cc1Cl)CN1CCc2ccccc2C1 (centres undefined)	i
O=S(=O)(c1ccc(F)cc1)N1CCN(C2CCCCC2)CC1	+
Cc1ccc(S(=O)(=O)Nc2ccc(C(=O)CC(=O)Nc3ccccc3)cc2)cc1	i
OCCN1CCN(C2C3CC4CC(C3)CC2C4)CC1 (centres undefined)	+
O=C(Nc1nccs1)c1cc(-c2ccc3c(c2)OCO3)nc2ccccc12	i
O=C(O)CSc1nnc(-c2ccco2)n1-c1ccccc1	i
O=C(Nc1ccc(N2CCN(C(=O)c3ccccc3)CC2)cc1)c1ccc(Cl)cc1Cl	+
COc1ccc(N2CCN(C(=O)c3ccc(Cl)cc3Cl)CC2)cc1	i
CCCCOc1ccc(CN2CCN(c3ccc([N+](=O)[O-])cc3)CC2)cc1	+
CSc1ccc(CN2CCSCC2)cc1	+
CCN1CCN(C(=O)c2ccc(C(C)(C)C)cc2)CC1	+
Cc1cc(-c2ccc(NC(=O)c3ccco3)c(C)c2)ccc1NC(=O)c1ccco1	i
O=C(Nc1ccccc1)NC1CCCCCC1	i
COc1cc(CNc2ccccc2C)cc2c1OCO2	i
O=S(=O)(Nc1ccccc1F)c1cc(Cl)ccc1Cl	i
COc1ccccc1C1C(C(=O)c2cccs2)=C(O)C(=O)N1c1nc(C)c(C)s1 (centres undefined)	i
O=C(COc1ccccc1)N(Cc1ccccc1)c1cccc([N+](=O)[O-])c1	i
Fc1ccccc1CSc1nc2ncccc2[nH]1	i
c1ccc(CCN2CCN(c3ccccc3)CC2)cc1	+
Cc1ccc(OCC(=O)N2CCC(C(N)=O)CC2)cc1C	i
CN(C)S(=O)(=O)c1ccc(C(=O)NC2CCCCCCC2)cc1	i
CC(O)CNC(=O)C(=O)Nc1ccc(F)cc1 (centres undefined)	i
O=CN1CCN(Cc2c(F)cccc2Cl)CC1	i
Clc1ccc(OCCCCN2CCCC2)c(Br)c1	+
OC1CCN(CC2CC3C=CC2C3)CC1 (centres undefined)	i
SMILES	Algae TAG accum
CCOC(=O)Oc1ccc2c(=O)c(Oc3ccccc3C(C)C)coc2c1	i
O=[N+]([O-])c1ccc(N2CCN(Cc3ccncc3)CC2)cc1	i
O=[N+]([O-])c1ccc(CN2CCCCC2)cc1	i
Cc1ccc(C)c(N2CCN(C3CCc4ccccc4C3)CC2)c1 (centres undefined)	+
CCc1nnc(NS(=O)(=O)c2ccc(NC(=O)CCSc3ccccc3)cc2)s1	i
O=C1c2ccccc2C(=O)N1CN1CCN(Cc2ccc3c(c2)OCO3)CC1	i
O=C(Nc1ccccc1)c1cccc(S(=O)(=O)NCc2ccccc2)c1	i
CC(C)c1ccc([N+](=O)[O-])cc1S(=O)(=O)N1CCN(c2ccccc2)CC1	i
Cn1c(SCC(=O)NCc2ccccc2)nnc1-c1ccc(C(C)(C)C)cc1	+
O=c1c2cc(I)ccc2nc(/C=C/c2ccccc2)n1CCO	i
CCN(Cc1ccccc1)C(=O)C1CCN(Cc2ccccc2F)CC1	+
COCc1nnc(NC(=O)c2ccc(-c3ccccc3)cc2)s1	i
Brc1ccccc1OCCCCN1CCCCC1	i
O=S(=O)(c1ccc(F)cc1)N1CCCC1	i
CCOc1ccc(NS(=O)(=O)c2ccc(NC(=O)c3ccccc3Cl)cc2)cc1	i
Cc1cc(C(C)(C)C)ccc1OCCCN1CCN(C)CC1	i
COc1ccc(C(=O)Nc2ccc(S(=O)(=O)Nc3ncccn3)cc2)cc1[N+](=O)[O-]	i
Cc1cc(OCc2nc(-c3cccnc3)no2)cc(C)c1Br	i
CCCC(=O)Nc1cc(OC)c(Cl)cc1OC	i
C=CCn1c(SCC(=O)O)nnc1-c1ccccc1	i
Cc1ccc(NC(=O)C(=O)NCCc2ccc(Cl)cc2)cc1C	i
CN1C(=O)CC(c2ccccc2)C2=C1CC(C)(C)CC2=O (centres undefined)	i
CCCN1CCC(N2CCN(S(=O)(=O)c3ccc(F)cc3)CC2)CC1	i
CC1CCN(S(=O)(=O)c2ccc(Cl)c(C(=O)Nc3cccc([N+](=O)[O-])c3)c2)CC1	i
CCN(CC)CC(=O)Nc1ccc(Br)cc1	+
SMILES	Algae TAG accum
O=C(Nc1cccc2c1CCCC2)C(Cl)Cl	i
COc1ccccc1C1C2=C(CC(C)(C)CC2=O)Nc2ccccc2N1C(=O)CCC(=O)O (centres undefined)	i
COc1ccc(C(=O)CC2(O)C(=O)N(CCc3ccccc3)c3ccccc32)cc1[N+](=O)[O-] (centres undefined)	i
CCc1nnc(NC(=O)Nc2ccccc2F)s1	i
Cc1ccc(OCCCCN2CCOCC2)c(Br)c1	i
CCOc1ccc2nc(NC(=O)c3ccc([N+](=O)[O-])c(C)c3)sc2c1	i
O=C(CSc1nnnn1-c1ccc(Cl)cc1)Nc1ccc(Cl)cc1Cl	i
CC(=O)Nc1cccc(NC(=O)CSc2nc3ccccc3[nH]2)c1	i

Source: PubChem BioAssay
